Calls of active or inactive are those of the source. The rule behind the calls is not given here.
The compounds below were run against Dual specificity protein kinase CLK1 (Homo sapiens) (UniProt P49759) (assay: ligand-induced CLK1 melting temperature shift – biophysical, recombinant human kinase, DSF (AID 382)). Conditions: Recombinant CLK1, thermal shift (DSF), at 10 µM, protein 1.7 µM, buffer 10 mM HEPES, pH 7.5, NaCl 150 mM, with 50 µM L-Arg/L-Glu (1:1), active compounds read high.
Dual specificity protein kinase CLK1 (Homo sapiens), sequence (P49759 whole entry, looked up): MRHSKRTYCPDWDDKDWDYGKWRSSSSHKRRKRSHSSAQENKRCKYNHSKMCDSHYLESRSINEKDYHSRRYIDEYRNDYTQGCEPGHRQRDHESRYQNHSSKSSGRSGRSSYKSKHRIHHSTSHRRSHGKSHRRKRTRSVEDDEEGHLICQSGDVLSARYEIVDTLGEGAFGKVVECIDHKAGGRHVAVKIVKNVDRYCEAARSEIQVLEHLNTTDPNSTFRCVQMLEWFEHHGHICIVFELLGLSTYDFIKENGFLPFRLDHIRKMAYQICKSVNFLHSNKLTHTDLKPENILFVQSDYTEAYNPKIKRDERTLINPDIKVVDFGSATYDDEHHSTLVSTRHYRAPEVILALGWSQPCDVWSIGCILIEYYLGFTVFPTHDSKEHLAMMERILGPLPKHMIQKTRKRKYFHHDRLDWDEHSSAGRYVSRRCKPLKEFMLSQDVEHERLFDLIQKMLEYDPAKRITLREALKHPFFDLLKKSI

Tm shift, active:
Nc1nc(Nc2ccccc2)sc1C(=O)c1ccc(F)cc1 3.2 Celsius
COc1ccc(Nc2nc(N)c(C(=O)c3ccc(OC)cc3)s2)cc1 4.5 Celsius
COc1ccc(C(=O)c2sc(Nc3cccc(C(F)(F)F)c3)nc2N)cc1 3.7 Celsius

Same assay, conditions: Recombinant CLK1, thermal shift (DSF), at 10 µM, protein 2 µM, buffer 10 mM HEPES, NaCl 150 mM, active compounds read high

Tm shift, active:
O=Nc1c(-c2c(O)[nH]c3ccc(I)cc23)[nH]c2ccccc12 5.14 Celsius
O=C1C(=O)C(c2cc(O)c(O)c(O)c2)Oc2cc(O)cc(O)c21 (stereo not given) 6.4 Celsius
O=c1cc(-c2ccc(O)c(O)c2)oc2cc(O)cc(O)c12 5.77 Celsius
O=c1c(O)c(-c2cc(O)c(O)c(O)c2)oc2cc(O)cc(O)c12 6.89 Celsius
O=C1C(=O)C(c2cccc(O)c2)Oc2ccccc21 (stereo not given) 3.88 Celsius
O=C1NC(=O)C(c2c[nH]c3ccccc23)=C1c1c[nH]c2ccccc12 4.13 Celsius
COc1cc2ncnc(Nc3cccc(O)c3)c2cc1OC 4.15 Celsius
N=C(N)SCCCn1cc(C2=C(c3c[nH]c4ccccc34)C(=O)NC2=O)c2ccccc21 10.3 Celsius
COc1cc(O)c2c(c1)oc(=O)c1c3cc(O)c(O)cc3oc21 3.2 Celsius
O=Nc1c(-c2c(O)[nH]c3ccc(S(O)(O)O)cc23)[nH]c2ccccc12 3.64 Celsius
O=c1cc(-c2ccccc2)oc2cc(O)cc(O)c12 5.03 Celsius

Same assay, conditions: Recombinant CLK1, thermal shift (DSF), at 10 µM, protein 2 µM, buffer 10 mM HEPES, pH 7.5, NaCl 150 mM, active compounds read high

Tm shift, active:
Clc1cccc(-c2cnc3ccc(NCCc4ccccn4)nn23)c1 4.83 Celsius
c1ccc(-c2cnc3ccc(NCc4cccs4)nn23)cc1 3.23 Celsius
CC(C)c1ccc(Nc2ccn3ncc(-c4ccsc4)c3n2)cc1 4.63 Celsius

Same assay, conditions: Recombinant CLK1, thermal shift (DSF), at 10 µM, protein 2 µM, buffer 10 mM HEPES, pH 7.5, NaCl 150 mM, with 50 µM L-Arg/L-Glu (1:1), active compounds read high

Tm shift, active:
CCC(CO)Nc1ccc2ncc(-c3ccc(C(=O)O)cc3)n2n1 (stereo not given) 4.8 Celsius
NS(=O)(=O)c1ccc(Nc2nc(OCC3CCCCC3)c3[nH]cnc3n2)cc1 3.9 Celsius
Nc1cccc(-c2cnn3ccc(Nc4cccc(Cl)c4)nc23)c1 3.6 Celsius
CC(C)[C@@H](CO)Nc1ccc2ncc(-c3cccc(Cl)c3)n2n1 3.9 Celsius
CCC(CO)Nc1ccc2ncc(-c3cccc(CO)c3)n2n1 (stereo not given) 5.3 Celsius
COCCNc1ccc2ncc(-c3cccc(C(N)=O)c3)n2n1 3.9 Celsius
COC(=O)c1ccc(-c2cnc3ccc(NC4CCOCC4)nn23)cc1 4.3 Celsius
COCCNc1ccc2ncc(-c3cccc(Cl)c3)n2n1 3.6 Celsius
COCCNc1ccc2ncc(-c3cccc(C(C)=O)c3)n2n1 5.1 Celsius
Nc1ccc(-c2cnn3ccc(Nc4cccc(Cl)c4)nc23)cc1 5.8 Celsius
CC(=O)Nc1cccc(-c2cnc3ccc(N[C@H](CO)C(C)C)nn23)c1 7.4 Celsius
Fc1cccc(-c2cnc3ccc(NC4CCOCC4)nn23)c1 4.5 Celsius
Oc1cccc(-c2cnc3ccc(NC4CCOCC4)nn23)c1 5.1 Celsius

Source: PubChem BioAssay AID382 (SGCOxCompounds, 2006)
